CD40 NFkB inh – CD40 pathway inhibition in BL2 cells; 0.94% of 83,000 active; AID 1053188; BL2 NF-kB luciferase reporter, CD40L-induced, 4 h; inhibition, % at 10 µM;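 active = mean inhibition of at least 50% with a set share of replicates also reaching that level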
Of the large screens only hits and unclear results are named; the others gave an inactive call; [ ] = dose if it differs, or a comment. The full list was thinned out, with hits kept by preference.

CN1c2ccc(-c3cccc(F)c3)cc2[C@H]2[C@H](CCN2C(=O)C2CCCC2)[C@H]1CO	CD40 NFkB inh 54
CCS(=O)(=O)N1CC2(C1)[C@@H](c1ccccc1)[C@@H](CO)N2Cc1ccccn1	none
N#Cc1ccccc1OCC(=O)OCCCOC(=O)COc1ccccc1C#N	none
CN(C)S(=O)(=O)Nc1cc(F)cc(F)c1	none
CC1=C(C(=O)Nc2cc(C(=O)N3CCN(c4ccc(Cl)cc4)CC3)ccc2C)SCCO1	none
O=C1CCN(Cc2ccc(Cl)cc2Cl)C(=O)N1	none
N#Cc1c(N)sc2c1CCN(CCc1ccccc1)C2	none
O=C(CSC1=NCCS1)N1N=C(c2cccs2)CC1c1ccc(F)cc1 (stereo unspecified)	none
N#C[C@H]1[C@@H](c2ccccc2)[C@@H](CO)N1C(=O)C1CCCC1	none
Cc1cccc(NC(=O)COc2ccc3c(c2)CCC3)n1	none
Cn1cnnc1SCc1ccc(C(=O)NN)cc1	none
CSc1ncc(Cl)c(C(=O)Nc2cccc3ccccc23)n1	none
COc1ccc(C(=O)NCC2CCCN2S(=O)(=O)c2ccccc2)cc1OC (stereo unspecified)	none
CN1CCN(c2ccc(NC(=O)N3CCc4ccccc43)cc2)CC1	CD40 NFkB inh 73.0
CCCCN(C(=O)c1ccc(NC2CC2)c([N+](=O)[O-])c1)c1c(N)n(CCCC)c(=O)[nH]c1=O	none
COc1ccc(-n2c(C)c3c(C)nnc(C)c3c2C)cc1OC	none
CCN(CC(=O)Nc1c(F)cccc1F)C(=O)CCNC(=O)c1ccc([N+](=O)[O-])cc1	none
C[C@H](CO)N1C[C@H](C)[C@@H](CN(C)C(=O)Nc2ccc(C(F)(F)F)cc2)OCCCC[C@H](C)Oc2ccc(NC(=O)Nc3ccc4c(c3)OCO4)cc2C1=O	none
O=C1CCCN1c1ccc(S(=O)(=O)Nc2ccc3c(c2)OCCO3)cc1	none
COc1ccccc1-c1ccc([C@H]2[C@@H](C#N)N(C(=O)CN(C)C)[C@@H]2CO)cc1	none
CO[C@@H](CN(C)S(=O)(=O)c1ccc(Cl)cc1)[C@H](C)CN(Cc1ccccc1Cl)[C@H](C)CO	none
C[C@H](CO)N1C[C@H](C)[C@@H](CN(C)Cc2ccc(Oc3ccccc3)cc2)OCc2ccccc2-c2ccccc2C1=O	CD40 NFkB inh 69[25 µM]
CC(C)[C@H](C)NC(=O)N(C)C[C@@H]1OCc2ccccc2-c2ccccc2C(=O)N([C@@H](C)CO)C[C@@H]1C	none
COc1ccc2c3c([nH]c2c1)[C@@H](CO)N(C(=O)c1ccc(F)cc1)CC31CCN(S(=O)(=O)c2cccs2)CC1	none
COc1ccccc1NC(=O)N1CCCCN2[C@H](C1)[C@@H](c1ccc(C#CC3CCCC3)cc1)[C@@H]2CO	none
CC(C)c1cn(CC[C@H]2CC[C@H](NC(=O)C3CCCCC3)[C@H](CO)O2)nn1	none
CC(C)C#Cc1ccc([C@@H]2[C@@H](CO)N(C(=O)C3CCC3)[C@H]2C#N)cc1	none
Cn1cnc(CCNC(=O)C[C@H]2CC[C@@H]3[C@H](COC[C@@H](O)CN3C(=O)Nc3ccc(C(F)(F)F)cc3)O2)c1	none
CC(C)N(Cc1ccccc1)C(=O)COC(=O)c1cnc(Cl)c(Cl)c1	CD40 NFkB inh 61
COc1ccc(/C=C2/CCC(CN3CCOCC3)C2=O)cc1 (stereo unspecified)	CD40 NFkB inh 73.7
CCc1cccc2sc(N(CCCN3CCOCC3)C(=O)CS(=O)(=O)c3ccccc3)nc12	none
Cc1ccc(S(=O)(=O)NCC(=O)OCc2cc(=O)oc3cc(C)ccc23)cc1	none
Cc1ccccc1S(=O)(=O)N1[C@@H](C#N)[C@@H](c2ccc(C#CC3CCCCC3)cc2)[C@@H]1CO	none
Cc1noc(C)c1S(=O)(=O)Nc1ccc2c(c1)CC(=O)N([C@H](C)CO)C[C@H](C)[C@@H](CN(C)Cc1ccc(Oc3ccccc3)cc1)O2	none
CC(C)NC(=O)N1Cc2cc(C(=O)NC3Cc4ccccc4C3)nc(-c3cccc(-c4cccnc4)c3)c2[C@@H]1CCO	CD40 NFkB inh 57[25 µM]
CCN1CCN(c2nc(-c3ccccn3)nc3ccccc23)CC1	none
O=C(c1ccc(F)cc1)N1[C@@H]2CNc3ccccc3[C@@H]2[C@@H]1CO	none
CCOC(=O)c1c(SCCN2CCCC2)n(-c2ccccc2)c(=S)n(-c2ccccc2)c1=O	CD40 NFkB inh 51
C[n+]1c(-c2ccccc2)cc2c(=Cc3ccccc3)c3ccccc3n21	CD40 NFkB inh 93.2
C[C@@H]1CN([C@H](C)CO)C(=O)c2c(c3ccccc3n2C)-c2ccccc2CO[C@@H]1CN(C)S(C)(=O)=O	none
CSCCC(NC(=O)COc1ccccc1)C(=O)N(C)Cc1ccc(Cl)cc1Cl (stereo unspecified)	none
COc1ccc(C#Cc2ccc([C@@H]3[C@H](CO)N4CCCCN(C)C[C@@H]34)cc2)cc1	none
COc1cccc(/C=N/NC(=O)CCn2nnc3ccccc32)c1	none
CN(C)CC1CCC/C(=C\c2ccc(OC(=O)/C=C/c3ccccc3)cc2)C1=O (stereo unspecified)	none
O=C(c1cccc(F)c1)N1CC(=O)N2[C@H](C1)[C@H](c1ccc(/C=C/c3ccccc3)cc1)[C@@H]2CO	none
O=C(Nc1ccccc1)c1cccc(N2CCCC2=O)c1	none
O=C(NCc1ccc2c(c1)OCO2)c1cccc(N2CCCC2=O)c1	none
O=C(Cc1ccccc1)N1CC[C@H]2[C@H](CO)Nc3ccc(-c4cccc(F)c4)cc3[C@H]21	none
C[C@H]1CN([C@@H](C)CO)C(=O)c2c(c3ccccc3n2C)-c2ccccc2CO[C@@H]1CN(C)S(=O)(=O)c1ccc([N+](=O)[O-])cc1	CD40 NFkB inh 50[25 µM]
O=S(=O)(Nc1nc2ccccc2[nH]1)c1ccccc1	none
C[C@@H]1CN([C@@H](C)CO)C(=O)Cc2cc(NS(=O)(=O)c3ccc(F)cc3)ccc2O[C@H]1CN(C)Cc1ccc(C(F)(F)F)cc1	CD40 NFkB inh 72
OC(COC(c1ccc(F)cc1)c1ccc(F)cc1)CN1CCCC1 (stereo unspecified)	none
COc1ccc(C#Cc2ccc([C@@H]3[C@H]4CN(C(=O)c5ccncc5)CCCCN4[C@H]3CO)cc2)cc1	none

From PubChem
